# Values joined by “and” are separate entries in the source; they are usually repeats but may differ in a detail not shown here. Equal entries are not always repeated. Active and inactive are the calls of the source. Cut-off read from the data, not from the text of the source, unless noted: active = inhibition above about 80%; inactive = the rest.
# Key:
# [1] = compounds altering viability of human ES cells (AID 493140; call rule not given here;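 note: cells exposed to compounds for four days before counting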); settings: human embryonic stem cell survival screen; stronger effect = higher value
# [2] = P. berghei load reduction in hepatocytes – cell-based, HepG2, luciferase luminescence, HepG2 viability, primary screen (AID 624349; in the data active = parasite load remaining mostly below about 12%, no sharp cut-off; inactive = mostly above about 10%;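 note: 100% = mean of DMSO negative control wells on the same plate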); settings: P. berghei liver stage in HepG2, luciferase luminescence, concentration not given here; parasite load remaining: stronger effect = lower value; viability: measured here: HepG2 viability without parasites
# [3] = viability loss with induced miR-34 in A549 – imaging, A549 dox-inducible miR-34, nuclei and caspase counts, primary screen (AID 1347080;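 active = compounds whose cell count with miR-34 switched on is under 0.7 times the count with it off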); settings: A549 miR-34 inducible, Hoechst nuclei count, 48 h
# [4] = MELAS cybrid and Rieske KO viability enhancers – cell-based, MELAS cybrids, Rieske KO mouse fibroblasts, CellTiter-Glo, primary screen (AID 1508586;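 active = mean z-score across replicates of 1.96 or higher in either the MELAS or the Rieske mutant cell line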;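 note: z relative to plate mean and SD of compound and empty wells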); settings: low glucose
# [5] = growth inhibition, single agent or in combination, cell-based, chromothripsis tumors, cisplatin or BGB combos (AID 1671449); settings: LFS_MB_P medulloblastoma cells;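 note: cells exposed for 96 hours; 0% = vehicle DMSO and 100% = killing by high DMSO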
# [6] = growth inhibition, single agent and combos, cell-based, chromothripsis tumors, cisplatin or BGB combos (AID 1671450); settings: HDN33 neuroblastoma cells, stronger effect = higher value;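 note: cells exposed to compound for four days; 0% = vehicle DMSO and 100% = cell killing by high DMSO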
# [7] = growth inhibition, single agents and combos, ICB984, cell-based, cisplatin or BGB combos, synergistic combos for chromothripsis tumors (AID 1671451; call rule not given here;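 note: cells exposed for 96 hours before readout; 0% = vehicle DMSO and 100% = killing by high DMSO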); settings: ICB984 medulloblastoma cells, drug combinations, stronger effect = higher value
# [8] = growth inhibition, single agents and combos, LFS_MB_1R, cell-based, cisplatin or BGB combos, synergistic combos for chromothripsis tumors (AID 1671452); settings: LFS_MB_1R medulloblastoma cells, stronger effect = higher value;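 note: cells exposed for 96 hours before readout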
# [9] = growth inhibition, single agents and combos, HTB85, cell-based, BGB or cisplatin IC20 combos, synergistic combos for chromothripsis tumors (AID 1671453); settings: HTB85 osteosarcoma cells, drug combinations, stronger effect = higher value;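 note: cells exposed for 96 hours before readout; 0% = vehicle DMSO and 100% = high DMSO killing control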
# [10] = growth inhibition, single agents and combos, CRL2098, cell-based, BGB or cisplatin IC20 combos, synergistic combos for chromothripsis tumors (AID 1671454); settings: CRL2098 osteosarcoma cells, drug combinations, stronger effect = higher value;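 note: cells exposed for 96 h before readout; 0% = vehicle DMSO and 100% = killing by high DMSO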
# [11] = growth inhibition, single agents and combos, HD-MB03, cell-based, BGB or cisplatin IC20 combos, synergistic combos for chromothripsis tumors (AID 1671455; in the data active = inhibition above about 83%;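 note: 0% = vehicle DMSO and 100% = high DMSO as cytotoxic control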); settings: HD-MB03 medulloblastoma cells, stronger effect = higher value
# [12] = growth inhibition, single agents and combos, UWB1.289, cell-based, BGB or cisplatin combos, synergistic combos for chromothripsis tumors (AID 1671456); settings: UWB1.289 ovarian carcinoma cells, stronger effect = higher value;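 note: cells exposed to compound for four days; 0% = vehicle DMSO and 100% = killing by high DMSO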
# [13] = growth inhibition, single agents and combos, LFS_MB_2R, cell-based, cisplatin combos, synergistic combos for chromothripsis tumors (AID 1671457); settings: LFS_MB_2R medulloblastoma cells, stronger effect = higher value;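 note: cells exposed to compound for four days before readout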
# [14] = growth inhibition, MDA-MB-436, cell-based, BGB or cisplatin combos, synergistic combos for chromothripsis tumors (AID 1671458; call rule not given here;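 note: cells exposed for 96 hours; 0% = vehicle DMSO and 100% = killing by high DMSO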); settings: MDA-MB-436 breast carcinoma growth inhibition, drug combinations, stronger effect = higher value
# [15] = UWB1.289_BRCA1 ovarian cancer growth, cell-based, BGB or cisplatin combinations (AID 1671459); settings: UWB1.289 BRCA1 ovarian carcinoma, drug combinations, stronger effect = higher value
# [16] = drug combination toxicity in non-malignant astrocytes – cell-based, BGB or cisplatin IC20 combos, cytotoxicity control for chromothriptic childhood tumor combination screen (AID 1671460); settings: Human astrocytes, viability inhibition, drug combinations, at 0.5 µM, stronger effect = higher value;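 note: cells exposed to compounds for 96 hours before viability readout; 0% = vehicle and 100% = killing control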
# [17] = BT084 cell growth, single and combined drugs, ICGC_MB145, cisplatin and BGB IC40 combos (AID 1671461); settings: BT084 medulloblastoma cells, drug combinations, stronger effect = higher value;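 note: cells exposed to drugs for 96 hours; 0% = vehicle DMSO and 100% = high DMSO full killing control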
# [18] = RCMB18 cell growth, single agent and combined, cisplatin and BGB IC40 combos (AID 1671462); settings: RCMB18 medulloblastoma cells, stronger effect = higher value;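 note: cells exposed to compound for four days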
# [19] = CRL1545 cell growth, single agent and combined, cisplatin and BGB IC20 combos (AID 1671464); settings: CRL1545 osteosarcoma cells, stronger effect = higher value;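 note: cells exposed to compound for 96 hours before readout; 0% = vehicle DMSO and 100% = high DMSO killing control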
# [20] = stronger effect = lower value, cell number ratio, induced over uninduced
# [21] = measured here: relative caspase fold change +Dox/-Dox
# [22] = measured here: total cells with miR-34 induction, stronger effect = lower value
# [23] = measured here: total cells without miR-34 induction
# [24] = MELAS cybrid survival, CellTiter-Glo 48 h, stronger effect = higher value
# [25] = Rieske KO mouse fibroblast survival, CellTiter-Glo 72 h
# [26] = measured here: combination with BGB IC40, at 0.05 µM
# [27] = measured here: with BGB IC20 combination, at 0.5 µM
# [28] = measured here: with cisplatin IC20 combination, at 0.5 µM
# [29] = measured here: combination with cisplatin, at 0.5 µM
# [30] = measured here: combination with cisplatin, at 5 µM
smiles,measurement,setting,value
Nc1nc(=S)c2ncn([C@@H]3O[C@H](CO)[C@@H](O)[C@H]3O)c2[nH]1,survival,[1],1.25 (inactive)
same,parasite load remaining,[2],64.1% (inactive) and 72.9% (inactive)
same,viability,[2],36.6% and 69.4%
same,fold change,[3]; [20],1.04 (inactive)
same,fold change,[3]; [21],1.52
same,cell count,[3]; [22],2980
same,cell count,[3]; [23],2870
same,z-score,[4]; [24],3.35 (active)
same,z-score,[4]; [25],-0.524
CN[C@@H]1[C@H](O[C@H]2[C@H](O[C@@H]3[C@@H](O)[C@H](O)[C@@H](N=C(N)N)[C@H](O)[C@H]3N=C(N)N)O[C@@H](C)[C@]2(O)CO)O[C@@H](CO)[C@H](O)[C@H]1O,survival,[1],13.1 (inactive)
same,parasite load remaining,[2],58.9% (inactive) and 103% (inactive)
same,viability,[2],51% and 87.7%
same,fold change,[3]; [20],0.925 (inactive)
same,fold change,[3]; [21],1.1
same,cell count,[3]; [22],9160
same,cell count,[3]; [23],9910
same,z-score,[4]; [24],-0.905 (inactive)
same,z-score,[4]; [25],-0.0139
CCCCN(Cc1ccc(C(=O)NO)cc1)C(=O)Nc1ccccc1,fold change,[3]; [20],0.983 (inactive)
same,fold change,[3]; [21],0.418
same,cell count,[3]; [22],4530
same,cell count,[3]; [23],4600
same,z-score,[4]; [24],-0.565 (inactive)
same,z-score,[4]; [25],1.2
same,inhibition,"[5]; at 0.5 µM, stronger effect = higher value",-20% (inactive) and -3.97% (inactive)
same,inhibition,"[5]; measured here: combination with BGB IC20, at 0.005 µM",-3.67% and 7.55%
same,inhibition,"[5]; measured here: combination with BGB IC40, at 0.005 µM",4.04% and -3.84%
same,inhibition,[5]; [26],40.8% and 5.09%
same,inhibition,"[5]; measured here: combination with cisplatin, at 0.5 µM, stronger effect = higher value",-30.1% and 27.1%
same,inhibition,"[5]; measured here: combination with cisplatin, at 5 µM, stronger effect = higher value",80.5% and 81.8%
same,inhibition,"[6]; BGB combo, at 5 µM",53.8% and 40.9%
same,inhibition,[6]; at 0.5 µM,23.8% (inactive) and 15.6% (inactive)
same,inhibition,"[6]; cisplatin combo, at 5 µM",52.4% and 49.4%
same,inhibition,[6]; [27],24.6% and 6.38%
same,inhibition,[6]; [28],17.1% and 28%
same,inhibition,"[6]; single agent, at 5 µM",52.1% and 51.6%
same,inhibition,"[7]; BGB IC20 combo, at 0.005 µM",-10.6% and 8.62%
same,inhibition,"[7]; BGB IC40 combo, at 0.005 µM",-48.5% and 3.88%
same,inhibition,"[7]; BGB IC40 combo, at 0.05 µM",19.3% and 30.6%
same,inhibition,[7]; at 0.5 µM,-22.3% (inactive) and 1.78% (inactive)
same,inhibition,"[7]; cisplatin combo, at 0.05 µM",16.1% and 28.6%
same,inhibition,"[7]; cisplatin combo, at 0.5 µM",-41.9% and 10.4%
same,inhibition,"[7]; cisplatin combo, at 5 µM",-6.73% and -20.8%
same,inhibition,"[7]; measured here: 5 uM single agent, at 5 µM",-6.18% and 2.93%
same,inhibition,[8]; at 0.5 µM,-0.52% (inactive) and 4.37% (inactive)
same,inhibition,[8]; [26],-26.5% and -6.78%
same,inhibition,[8]; [29],3.43% and 2.01%
same,inhibition,[8]; [30],21.2% and 8.3%
same,inhibition,[9]; at 0.5 µM,19.9% (inactive) and 9.96% (inactive)
same,inhibition,"[9]; measured here: with BGB IC20, at 0.5 µM",8.29% and 2.56%
same,inhibition,"[9]; measured here: with BGB IC20, at 5 µM",37.9% and 32.7%
same,inhibition,"[9]; measured here: with cisplatin IC20, at 0.5 µM",24.2% and 15.2%
same,inhibition,"[9]; measured here: with cisplatin IC20, at 5 µM",61.3% and 51.1%
same,inhibition,"[9]; single agent, at 5 µM",64% and 41.2%
same,inhibition,[10]; at 0.5 µM,-11.3% (inactive) and -33.3% (inactive)
same,inhibition,"[10]; measured here: combination with BGB at IC20, at 0.5 µM",5.14% and -65%
same,inhibition,"[10]; measured here: combination with cisplatin at IC20, at 0.5 µM",14.3% and -15.5%
same,inhibition,[11]; at 0.5 µM,14.8% (inactive) and 3.61% (inactive)
same,inhibition,"[11]; measured here: combo with BGB at IC20, at 0.5 µM",8.17% and 6.08%
same,inhibition,"[11]; measured here: combo with cisplatin at IC20, at 0.5 µM",19.9% and -1.69%
same,inhibition,[12]; at 0.5 µM,11.9% (inactive) and 3.45% (inactive)
same,inhibition,"[12]; measured here: inhibition with BGB combination, at 0.05 µM",1.66% and 3.63%
same,inhibition,"[12]; measured here: inhibition with cisplatin combination, at 0.05 µM",-1.43% and -3.86%
same,inhibition,[13]; at 0.5 µM,-2.85% (inactive) and 5.34% (inactive)
same,inhibition,[13]; [29],10.6% and 13.6%
same,inhibition,[13]; [30],66.3% and 45%
same,inhibition,[14]; at 0.5 µM,2.63% (inactive) and 5.38% (inactive)
same,inhibition,"[14]; measured here: BGB combination, at 0.5 µM",-2.67% and 11.6%
same,inhibition,"[14]; measured here: BGB combination, at 5 µM",10.7% and 17.3%
same,inhibition,"[14]; measured here: cisplatin combination, at 0.5 µM",0.872% and -0.512%
same,inhibition,"[14]; measured here: cisplatin combination, at 5 µM",26% and 22.1%
same,inhibition,"[15]; BGB combination, concentration series, at 5 µM",53.9% and 55%
same,inhibition,[15]; at 0.5 µM,11.3% (inactive) and 5.83% (inactive)
same,inhibition,"[15]; cisplatin combination, concentration series, at 5 µM",64.1% and 65%
same,inhibition,[16],12.4% (inactive) and -2.38% (inactive)
same,inhibition,[16]; measured here: combo with BGB IC20,32.5% and 11.7%
same,inhibition,[16]; measured here: combo with cisplatin IC20,10.7% and -23.3%
same,inhibition,[17]; at 0.5 µM,4.6% (inactive) and 18.3% (inactive)
same,inhibition,"[17]; cisplatin combination, at 0.5 µM",19.3% and 17.8%
same,inhibition,"[17]; cisplatin combination, at 5 µM",71.8% and 68.9%
same,inhibition,"[17]; measured here: BGB IC40 combination 0.05 uM, at 0.05 µM",-5.38% and 25.6%
same,inhibition,"[17]; single agent, at 5 µM",45.6% and 57.8%
same,inhibition,[18]; at 0.5 µM,12.4% (inactive) and 19.2% (inactive)
same,inhibition,"[18]; cisplatin combo, at 5 µM",43.7% and 48.5%
same,inhibition,"[18]; measured here: BGB IC40 combination, at 0.05 µM",-4.7% and 0.072%
same,inhibition,[18]; [29],39% and 19%
same,inhibition,"[18]; single agent, at 5 µM",15.2% and 39.4%
same,inhibition,[19]; at 0.5 µM,-6.16% (inactive) and 6.99% (inactive)
same,inhibition,[19]; [27],-21.4% and 15.9%
same,inhibition,[19]; [28],1.44% and 0.349%
same,inhibition,"[19]; single agent, at 0.05 µM",-0.576% and -13%
same,inhibition,"[19]; single agent, at 5 µM",32.4% and 24.1%

# Reference: PubChem BioAssay
